The source of these data is the supplement of paper PMC13380429.

Unmarked numbers belong to inactive results.

The experiment concerns Vero E6 infected with SARS-CoV-2. Nature of the experiment: SARS-CoV-2 infection rate relative to infected DMSO; higher = more infection, active = 60 or less. The conditions noted are these: 24 h.
Consider `CCCCCCNC(=O)n1cc(F)c(=O)[nH]c1=O` [Carmofur] (0.833333 µM), for which the SARS-CoV-2 infection rate is 106%.

For the compound `O=[N+]([O-])O[C@@H]1CO[C@H]2[C@@H]1OC[C@@H]2O` [isosorbide-mononitrate] (10 µM), the SARS-CoV-2 infection rate is 110%.

Consider `Cc1onc(-c2ccccc2)c1-c1ccc(S(N)(=O)=O)cc1` [valdecoxib] (10 µM), for which the SARS-CoV-2 infection rate was 98.5%.

`C[C@@H]1COC(Nc2ccc3ncnc(Nc4ccc(OCc5nccs5)c(Cl)c4)c3c2)=N1` (10 µM): the SARS-CoV-2 infection rate is 97%.

For `C[C@@H]1CN(CCCn2c3ccccc3c3ccccc32)C[C@H](C)N1` [rimcazole] (10 µM), the SARS-CoV-2 infection rate was 19.5% (active).

Turning to `C[C@H](NC(=O)C(C)(C)Oc1ccc(C(F)(F)F)cn1)[C@@H](Cc1ccc(Cl)cc1)c1cccc(C#N)c1` [taranabant] (10 µM), the SARS-CoV-2 infection rate was 101%.

With `CCCc1cc(C(N)=S)ccn1` [protionamide] (10 µM), the SARS-CoV-2 infection rate was 98%.

Consider `CO[C@@]1(NC(=O)CSCC#N)C(=O)N2C(C(=O)O)=C(CSc3nnnn3C)CS[C@@H]21` [cefmetazole] (10 µM), for which the SARS-CoV-2 infection rate was 98.5%.

Turning to `CC(=O)NCCC(=O)N[C@@H](Cc1c[nH]cn1)C(=O)O` [N-acetylcarnosine] (10 µM), the SARS-CoV-2 infection rate is 116%.

With `COC(=O)/C=C/c1cccc(N(Cc2ccc(-c3ccc(N(C)C)cc3)cc2)C(=O)C2CCCCC2)c1` [fexaramine] (10 µM), the SARS-CoV-2 infection rate is 86%.

Regarding `Oc1cc2c(cc1O)[C@@H]1c3ccc(O)c(O)c3OC[C@]1(O)C2` [hematoxylin] (10 µM), the SARS-CoV-2 infection rate was 114%.

Take `Cc1cn([C@@H]2C[C@@H](O)[C@H](CO)O2)c(=O)[nH]c1=O` [telbivudine] (10 µM): the SARS-CoV-2 infection rate was 118%.

As for `CC[N+](CC)(CC(=O)Nc1c(C)cccc1C)Cc1ccccc1` [denatonium-benzoate] (10 µM), the SARS-CoV-2 infection rate is 116%.

Take `Cc1ccc(C(=O)N(CCCN)[C@@H](c2nc3cc(Cl)ccc3c(=O)n2Cc2ccccc2)C(C)C)cc1` [ispinesib] (0.833333 µM): the SARS-CoV-2 infection rate is 110%.

With `Cn1cc(C(=O)c2cccc3ccccc23)cc1C(=O)O` [napirimus] (10 µM), the SARS-CoV-2 infection rate was 107%.

With `CC[C@@H](C)c1ccc(NC(=O)Cn2cnc3c2c(=O)n(C)c(=O)n3C)cc1` (racemic) (10 µM), the SARS-CoV-2 infection rate was 92%.

As for `CCCCCCOC(=O)CCC(=O)CN` [hexaminolevulinate] (10 µM), the SARS-CoV-2 infection rate was 102%.

Take `CCN(CCNC(=O)Nc1ccccc1Br)c1cccc(C)c1` (10 µM): the SARS-CoV-2 infection rate was 112%.

As to `COc1cc(-c2cc(-c3cccc(O)c3)cnc2N)cc(OC)c1OC` (10 µM), the SARS-CoV-2 infection rate was 95%.

Take `Cc1cc(C)nc(NS(=O)(=O)c2ccc(N)cc2)n1` [sulfamethazine] (10 µM): the SARS-CoV-2 infection rate is 111%.

As to `O=C(COc1ccc(Cl)cc1)N[C@H]1CC[C@H](NC(=O)COc2ccc(Cl)cc2)CC1` (10 µM), the SARS-CoV-2 infection rate was 106%.

Take `CCCCCCCCN=c1ccn(CCCCCCCCCCn2ccc(=NCCCCCCCC)cc2)cc1` [octenidine] (0.833333 µM): the SARS-CoV-2 infection rate is 108%.

Turning to `CCOc1ccccc1OCC1CNCCO1` (stereo not given) [viloxazine] (10 µM), the SARS-CoV-2 infection rate is 112%.

`COc1cccc(OCCCN)c1-c1cc(Nc2cnc(C#N)cn2)n[nH]1` (10 µM): the SARS-CoV-2 infection rate is 103%.

With `CCOCCn1c(C2CCN(CCc3ccc(C(C)(C)C(=O)O)cc3)CC2)nc2ccccc21` [bilastine] (10 µM), the SARS-CoV-2 infection rate was 107%.

For `CC(=O)NCCc1c[nH]c2ccccc12` [N-acetyltryptamine] (10 µM), the SARS-CoV-2 infection rate is 94.5%.

As for `CSc1ccc(C(=O)c2[nH]c(=O)[nH]c2C)cc1` [enoximone] (10 µM), the SARS-CoV-2 infection rate is 88.5%.

As for `Nc1ccc(S(=O)(=O)Nc2ccnn2-c2ccccc2)cc1` [sulfaphenazole] (10 µM), the SARS-CoV-2 infection rate is 99.5%.

As for `C[C@]12CC[C@H](O)CC1=CC[C@@H]1[C@@H]2CC[C@]2(C)C(c3cccnc3)=CC[C@@H]12` [Abiraterone (CB-7598)] (10 µM), the SARS-CoV-2 infection rate is 115%.

Take `COc1cc(N)c(Cl)cc1C(=O)OCCN1CCCCC1` (10 µM): the SARS-CoV-2 infection rate was 110%.

Take `CC(C)CNc1ccnc(NCc2csc(-c3ccccc3)n2)n1` (0.833333 µM): the SARS-CoV-2 infection rate is 106%.

As to `C[C@@H]1CCC[C@H](C)N1NC(=O)c1ccc(Cl)c(S(N)(=O)=O)c1` [clopamide] (10 µM), the SARS-CoV-2 infection rate was 103%.

With `O=C(O)c1c(Sc2ccccc2)c2cc(Cl)ccc2n1Cc1ccc(Cl)cc1` (10 µM), the SARS-CoV-2 infection rate is 102%.

On to `BrC1C(Br)C(Br)C(Br)C(Br)C1Br` (stereo not given) [1,2,3,4,5,6-hexabromocyclohexane] (10 µM), for which the SARS-CoV-2 infection rate is 85%.

With `Cc1cc(C)c(S(=O)(=O)n2cc(C)cc2C)c(C)c1` (10 µM), the SARS-CoV-2 infection rate was 102%.

Regarding `Cc1nc2sccn2c(=O)c1CCN1CCC(=C(c2ccccc2)c2ccc(F)cc2)CC1` (10 µM), the SARS-CoV-2 infection rate was 81.5%.

For the compound `O=C1NC(=O)c2cc(Nc3ccccc3)c(Nc3ccccc3)cc21` (10 µM), the SARS-CoV-2 infection rate is 72%.

As for `Cc1[nH]c2ccccc2c1CCNC(=O)c1cccs1` (10 µM), the SARS-CoV-2 infection rate was 103%.

Take `Cn1nnc(-c2ccc(-c3ccc(N4C[C@H](COP(=O)(O)O)OC4=O)cc3F)cn2)n1` [tedizolid-phosphate] (10 µM): the SARS-CoV-2 infection rate is 88%.

For the compound `N[C@@H](Cc1ccc(O)cc1)C(=O)O` [plovamer-acetate] (10 µM), the SARS-CoV-2 infection rate is 108%.
